# Results: PubChem BioAssay AID1159580 (chemical genetic matrix, 2015)
# Out of some 5,500 compounds screened, about 2,000 (36%) were called active. Another 18% or so got no clear call; they are omitted. The list shows a part of the results. Values without a mark were called inactive. Cut-off read from the data, not from the text of the source: active = normalized growth mostly below about 0.91 (no sharp cut-off); inconclusive = no clear call, values can overlap the other calls; inactive = mostly above about 0.92.
# Test: chemical genetic growth profiling, strain panel (AID 1159580);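 note: tested at 20 µM; growth read once vehicle control cultures reached saturation at 30 °C; 1 = growth at the plate median or of vehicle wells; lower values mean less growth of the strain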
# Conditions: growth OD
smiles,measurement,setting,value
C=C1C(=O)O[C@@H]2C[C@@]3(C)CCC[C@H](C)C3=C[C@H]12,normalized growth,"S. cerevisiae deletion strains, locus YJR043C, strain POL32, hits give low values",0.88
same,normalized growth,"S. cerevisiae deletion strains, locus YJR066W, strain TOR1, hits give low values",0.939
same,normalized growth,"S. cerevisiae deletion strains, locus YKL009W, strain mrt4, hits give low values",1.01
same,normalized growth,"S. cerevisiae deletion strains, locus YKL068W, hits give low values",0.946
same,normalized growth,"S. cerevisiae deletion strains, locus YKL085W, strain MDH1 (second series), hits give low values",0.909 (active)
same,normalized growth,"S. cerevisiae deletion strains, locus YKL085W, strain MDH1, hits give low values",0.909 (active)
same,normalized growth,"S. cerevisiae deletion strains, locus YKL160W, strain elf1, hits give low values",0.78 (active)
same,normalized growth,"S. cerevisiae deletion strains, locus YKL190W, strain CNB1, hits give low values",0.934
same,normalized growth,"S. cerevisiae deletion strains, locus YKR001C, strain vps1, hits give low values",0.496 (active)
same,normalized growth,"S. cerevisiae deletion strains, locus YKR026C, strain gcn3, hits give low values",0.893 (active)
same,normalized growth,"S. cerevisiae deletion strains, locus YKR091W, strain srl3, hits give low values",0.913 (active)
same,normalized growth,"S. cerevisiae deletion strains, locus YLL001W, strain dnm1, hits give low values",0.842 (active)
same,normalized growth,"S. cerevisiae deletion strains, locus YLL026W, hits give low values",0.869 (active)
same,normalized growth,"S. cerevisiae deletion strains, locus YLL041C, strain sdh2, hits give low values",0.888 (active)
same,normalized growth,"S. cerevisiae deletion strains, locus YLR027C, strain aat2, hits give low values",0.827 (active)
same,normalized growth,"S. cerevisiae deletion strains, locus YLR039C, strain RIC1, hits give low values",0.221 (active)
same,normalized growth,"S. cerevisiae deletion strains, locus YLR058C, strain SHM2, hits give low values",0.898
same,normalized growth,"S. cerevisiae deletion strains, locus YLR102C, strain apc9, hits give low values",0.942
same,normalized growth,"S. cerevisiae deletion strains, locus YLR113W, strain HOG1, hits give low values",0.991
same,normalized growth,"S. cerevisiae deletion strains, locus YLR221C, strain rsa3, hits give low values",0.751 (active)
same,normalized growth,"S. cerevisiae deletion strains, locus YLR258W, strain gsy2, hits give low values",0.819 (active)
same,normalized growth,"S. cerevisiae deletion strains, locus YLR262C, strain YPT6 (second series), hits give low values",0.259 (active)
same,normalized growth,"S. cerevisiae deletion strains, locus YLR262C, strain YPT6, hits give low values",0.268 (active)
same,normalized growth,"S. cerevisiae deletion strains, locus YLR268W, strain sec22, hits give low values",0.668 (active)
same,normalized growth,"S. cerevisiae deletion strains, locus YLR320W, strain mms22, hits give low values",0.597 (active)
same,normalized growth,"S. cerevisiae deletion strains, locus YLR330W, strain CHS5, hits give low values",0.848 (active)
same,normalized growth,"S. cerevisiae deletion strains, locus YLR342W, strain FKS1 (second series), hits give low values",0.864
same,normalized growth,"S. cerevisiae deletion strains, locus YLR342W, strain FKS1, hits give low values",0.885 (active)
same,normalized growth,"S. cerevisiae deletion strains, locus YLR357W, strain rsc2, hits give low values",0.662 (active)
same,normalized growth,"S. cerevisiae deletion strains, locus YLR370C, strain arc18, hits give low values",0.899 (active)
same,normalized growth,"S. cerevisiae deletion strains, locus YLR371W, strain rom2, hits give low values",0.646 (active)
same,normalized growth,"S. cerevisiae deletion strains, locus YLR384C, strain iki3, hits give low values",0.87 (active)
same,normalized growth,"S. cerevisiae deletion strains, locus YLR418C, strain cdc73, hits give low values",0.31 (active)
same,normalized growth,"S. cerevisiae deletion strains, locus YML016C, strain PPZ1, hits give low values",0.85 (active)
same,normalized growth,"S. cerevisiae deletion strains, locus YML032C, strain rad52, hits give low values",0.923
same,normalized growth,"S. cerevisiae deletion strains, locus YML120C, strain ndi1, hits give low values",0.818 (active)
same,normalized growth,"S. cerevisiae deletion strains, locus YML124C, strain tub3, hits give low values",0.896 (active)
same,normalized growth,"S. cerevisiae deletion strains, locus YMR058W, strain fet3, hits give low values",0.8 (active)
same,normalized growth,"S. cerevisiae deletion strains, locus YMR078C, strain ctf18, hits give low values",0.915
same,normalized growth,"S. cerevisiae deletion strains, locus YMR125W, strain sto1, hits give low values",0.669 (active)
same,normalized growth,"S. cerevisiae deletion strains, locus YMR129W, hits give low values",0.847 (active)
same,normalized growth,"S. cerevisiae deletion strains, locus YMR205C, strain PFK2, hits give low values",0.653 (active)
same,normalized growth,"S. cerevisiae deletion strains, locus YMR223W, strain ubp8, hits give low values",0.815 (active)
same,normalized growth,"S. cerevisiae deletion strains, locus YMR231W, strain pep5, hits give low values",0.859 (active)
same,normalized growth,"S. cerevisiae deletion strains, locus YMR307W, strain GAS1, hits give low values",0.654
same,normalized growth,"S. cerevisiae deletion strains, locus YNL067W, strain RPL9B, hits give low values",0.896
same,normalized growth,"S. cerevisiae deletion strains, locus YNL071W, strain lat1, hits give low values",0.377 (active)
same,normalized growth,"S. cerevisiae deletion strains, locus YNL153C, strain GIM3, hits give low values",0.868 (active)
same,normalized growth,"S. cerevisiae deletion strains, locus YNL183C, strain NPR1, hits give low values",0.959
same,normalized growth,"S. cerevisiae deletion strains, locus YNL209W, strain ssb2, hits give low values",0.902 (active)
same,normalized growth,"S. cerevisiae deletion strains, locus YNL233W, strain BNI4, hits give low values",0.828 (active)
same,normalized growth,"S. cerevisiae deletion strains, locus YNL248C, strain rpa49, hits give low values",0.617 (active)
same,normalized growth,"S. cerevisiae deletion strains, locus YNL250W, strain rad50, hits give low values",0.949
same,normalized growth,"S. cerevisiae deletion strains, locus YNL271C, strain bni1, hits give low values",0.855 (active)
same,normalized growth,"S. cerevisiae deletion strains, locus YNL298W, strain CLA4, hits give low values",0.943
same,normalized growth,"S. cerevisiae deletion strains, locus YNL307C, strain MCK1, hits give low values",0.737 (active)
same,normalized growth,"S. cerevisiae deletion strains, locus YNL322C, strain KRE1 (second series), hits give low values",0.902 (active)
same,normalized growth,"S. cerevisiae deletion strains, locus YNR049C, strain mso1, hits give low values",0.903 (active)
same,normalized growth,"S. cerevisiae deletion strains, locus YNR052C, strain pop2, hits give low values",0.875 (active)
same,normalized growth,"S. cerevisiae deletion strains, locus YOL006C, strain TOP1, hits give low values",0.598
same,normalized growth,"S. cerevisiae deletion strains, locus YOL012C, strain htz1",0.342
same,normalized growth,"S. cerevisiae deletion strains, locus YOL147C, strain pex11, hits give low values",0.921 (active)
same,normalized growth,"S. cerevisiae deletion strains, locus YOR001W, strain rrp6, hits give low values",0.807 (active)
same,normalized growth,"S. cerevisiae deletion strains, locus YOR061W, strain CKA2, hits give low values",0.925
same,normalized growth,"S. cerevisiae deletion strains, locus YOR069W, strain VPS5, hits give low values",0.915 (active)
same,normalized growth,"S. cerevisiae deletion strains, locus YOR070C, strain gyp1, hits give low values",0.856 (active)
same,normalized growth,"S. cerevisiae deletion strains, locus YOR080W, strain dia2, hits give low values",0.908 (active)
same,normalized growth,"S. cerevisiae deletion strains, locus YOR083W, strain WHI5, hits give low values",0.82 (active)
same,normalized growth,"S. cerevisiae deletion strains, locus YOR106W, strain vam3, hits give low values",0.752 (active)
same,normalized growth,"S. cerevisiae deletion strains, locus YOR136W, strain idh2, hits give low values",0.942
same,normalized growth,"S. cerevisiae deletion strains, locus YOR144C, strain elg1, hits give low values",0.927 (active)
same,normalized growth,"S. cerevisiae deletion strains, locus YOR184W, strain ser1, hits give low values",0.577 (active)
same,normalized growth,"S. cerevisiae deletion strains, locus YOR231W, strain MKK1, hits give low values",1.01
same,normalized growth,"S. cerevisiae deletion strains, locus YOR265W, strain rbl2, hits give low values",0.883 (active)
same,normalized growth,"S. cerevisiae deletion strains, locus YOR270C, strain vph1, hits give low values",0.583 (active)
same,normalized growth,"S. cerevisiae deletion strains, locus YOR290C, strain snf2, hits give low values",0.785 (active)
same,normalized growth,"S. cerevisiae deletion strains, locus YOR316C, strain cot1, hits give low values",0.939
same,normalized growth,"S. cerevisiae deletion strains, locus YPL051W, strain arl3, hits give low values",0.73 (active)
same,normalized growth,"S. cerevisiae deletion strains, locus YPL055C, strain LGE1, hits give low values",0.722 (active)
same,normalized growth,"S. cerevisiae deletion strains, locus YPL078C, strain atp4, hits give low values",0.791 (active)
same,normalized growth,"S. cerevisiae deletion strains, locus YPL106C, strain sse1, hits give low values",0.521 (active)
same,normalized growth,"S. cerevisiae deletion strains, locus YPL240C, strain hsp82, hits give low values",0.825 (active)
same,normalized growth,"S. cerevisiae deletion strains, locus YPL256C, strain CLN2, hits give low values",0.949
same,normalized growth,"S. cerevisiae deletion strains, locus YPR119W, strain clb2, hits give low values",0.907 (active)
same,normalized growth,"S. cerevisiae deletion strains, locus YPR141C, strain kar3, hits give low values",0.926
same,normalized growth,"S. cerevisiae deletion strains, locus YPR163C, strain tif3, hits give low values",0.749 (active)
same,normalized growth,"S. cerevisiae deletion strains, locus YPR167C, strain met16, hits give low values",0.899 (active)
same,normalized growth,"S. cerevisiae deletion strains, strain wtn01, hits give low values",0.909
same,normalized growth,"S. cerevisiae strains, strain wild type, hits give low values",0.882 (active)
